± gives the standard deviation of the averaged measurements. The full ranking holds about 1,900 compounds; the median of “CD40L-induced NF-kB luciferase activity, plate-corrected, relative to DMSO (0) and IKK inhibitor VII (-100) controls” is about 0.032, and the lowest 2% start at about -26. Many of the other results were omitted from the sample, so the lowest values are more common in it than they were.
Each molecule was assayed on BL2-NFkB-Luc (assay: CD40L-induced NF-kB luciferase activity, plate-corrected, relative to DMSO (0) and IKK inhibitor VII (-100) controls (% normalized activity); higher = more NF-kB reporter activity (less inhibition)). Settings: 9.4 µM; stimulus: tCD40L 64 ng/ml; 4.5 h.
Protocol: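 BL2 B cells with a stable NF-kB response-element luciferase reporter (BL2-NFkB-Luc), 384-well. Cells were pre-incubated with compound at 9.4 uM for 1 h at 37 C, then stimulated with 64 ng/ml trimerized CD40L for 4.5 h; luciferase was read with Steady-Glo. Signal was normalised per plate in Genedata (median DMSO neutral control = 0, median IKK inhibitor VII at 50 uM = -100) with Assay Median plate-pattern correction; duplicate plates.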

SMILES	CD40L-induced NF-kB luciferase activity
CCC(=O)c1ccc(OCc2ccc(C(=O)OC)cc2)cc1	47.3 ± 2.2
O=C(NCCC(c1ccccc1)c1ccco1)c1cccs1 (stereo not drawn)	24.9 ± 2.2
C/C=C/Cn1c(SC)nc2c1c(=O)[nH]c(=O)n2C	-0.907 ± 1.9
O=C(NCc1ccc(N2CCCC2=O)cc1)c1cccc(Cl)c1	0.303 ± 1.9
O=C(c1ccc(F)cc1)[C@@H]1[C@@H](C(=O)c2ccccc2)[C@@]2(C(=O)Nc3ccccc32)[C@H]2c3ccccc3C=CN12	6.58 ± 1.4
c1ccc2c(c1)CCOC2CNCCCN1CCCCC1 (stereo not drawn)	-0.411 ± 1.1
C[C@]12CCC(=O)C=C1CC[C@@H]1[C@@H]2C(=O)C[C@@]2(C)[C@H]1CC[C@]2(O)C(=O)CO	-6.47 ± 2
CCOc1ccc(C(=O)N2CCCC2C(=O)O)cc1 (stereo not drawn)	2.22 ± 8
COc1cccc(CN2CCN(C(=O)c3ccc(-c4ccccc4)cc3)CC2)c1	-7.33 ± 1.1
Cc1ccc2c(c1)C(CCN)C(=O)N2Cc1ccccc1 (stereo not drawn)	1.33 ± 2
COc1cc(C(=O)NCCc2c[nH]c3ccccc23)ccc1OCc1c(C)noc1C	2.18 ± 3.7
CC(=O)OCC(=O)[C@@]1(O)CC[C@H]2[C@@H]3CCC4=CC(=O)C=C[C@]4(C)[C@H]3[C@@H](O)C[C@@]21C	-43.8 ± 2.2
COc1ccc2[nH]cc(C3N4CC5(C)CN3CC(C)(C4)C5=O)c2c1 (stereo not drawn)	2.08 ± 1.7
Cc1cc(O)c(C(=O)Cc2csc(C)n2)c(O)c1	45.9 ± 3.3
CN(C)CCOc1ccccc1Cc1ccccc1	0.196 ± 5
CC1/C(=C\c2ccc(Cl)cc2)C(=O)C2CC1C2(C)C (stereo not drawn)	3.76 ± 2.7
Cc1cccc(Nc2ncccc2C(=O)O)c1C	-3.873 ± 0.016
COc1ccc2[nH]c(=O)c3c(c2c1)OC(C)(C)C=C3	-32.8 ± 0.38
Cc1cc(C=NO)c(C)n1-c1ccc(Br)cc1	-0.84 ± 0.39
O=C(OCCN1CCOCC1)c1cccs1	-4.77 ± 5.6
O=C1c2ccccc2N2C(=O)c3ccccc3C2N1Cc1ccco1 (stereo not drawn)	-3.98 ± 15
O=C(O)CCSc1nc2ccccc2s1	-42.3 ± 0.52
CCCCCCCC(=O)OCC(=O)[C@@]1(O)CC[C@H]2[C@@H]3CCC4=CC(=O)CC[C@]4(C)[C@H]3[C@@H](O)C[C@@]21C	-24.2 ± 1.8

SMILES	CD40L-induced NF-kB luciferase activity
CC(C)OC(=O)c1ccc(NC(=O)c2cncc(Br)c2)cc1	4.22 ± 5
Cc1ccc(C(CC(=O)NCc2ccco2)c2ccc(OC(C)C)cc2)cc1 (stereo not drawn)	-5.4 ± 2.5
CCOC(=O)c1cccc(C(=O)OCC)n1	-2.95 ± 2.1
CC(C)Cc1ccc(C(C)C(=O)O)cc1 (stereo not drawn)	2.3 ± 5
O=C1C=CC(=O)C(C2=C3C(=O)N(CCc4ccccc4)CC(=O)N3CCC2)=C1	-42.7 ± 2.4
CCOc1ccc(C(NC(C)=O)c2ccc(OC)c(OC)c2)cc1 (stereo not drawn)	4.36 ± 0.088
Cc1c(OC(=O)CNC(=O)OC(C)(C)C)ccc2c3c(c(=O)oc12)CCC3	3.02 ± 3.5
CC(C)C1CC(CCNCc2ccc(N(C)C)cc2)(c2ccccc2)CCO1 (stereo not drawn)	-4.73 ± 11
COCC(C)NC(=O)c1ccc(CN2CCc3ccccc3C2)cc1 (stereo not drawn)	7.18 ± 5
COc1cccc(OC)c1C(=O)Nc1nc2ccc([N+](=O)[O-])cc2s1	3.34 ± 5.3
CCOc1cc(C=O)ccc1OCCSc1ccc(C)cc1	8.64 ± 2
Cc1c(OCC(=O)NC(Cc2c[nH]c3ccc(O)cc23)C(=O)O)ccc2c3c(c(=O)oc12)CCC3 (stereo not drawn)	2.12 ± 6.2
COc1ccc(NC(=O)Nc2ccc(C(C)C)cc2)cc1	13.4 ± 0.33
CCN(CC)C1=C(Cl)C(=O)C(Cl)C12OCCO2 (stereo not drawn)	-4.69 ± 4.8
N#C/C(=C/c1ccccc1)C(=O)NCc1ccccc1	-1.8 ± 1.4
Cc1cnc(N)c2c(=O)oc3ccccc3c12	41.69 ± 0.28
Cn1nc(-c2ccccn2)nc2c(=O)n(C)c(=O)nc1-2	-19.1 ± 0.82
CC1(C)Cc2ccccc2-c2nc(-c3ccccc3)oc(=O)c21	2.15 ± 0.84
COc1cc2c(cc1OC)C(=S)NC(C)(C)C2	-9.01 ± 2.9
COc1ccc(CCCC(=O)O)c(C)c1	1.85 ± 1.2
CCCC(=O)O[C@]1(C(=O)COC(C)=O)CC[C@H]2[C@@H]3C[C@H](F)C4=CC(=O)C=C[C@]4(C)[C@@]3(F)[C@@H](O)C[C@@]21C	-17.6 ± 1.6
CCc1cc(=O)oc2cc(OCc3nn[nH]n3)ccc12	-0.362 ± 2.4
COc1cc(NC(=O)COc2ccccc2)c(OC)cc1NC(C)=O	2.35 ± 11

SMILES	CD40L-induced NF-kB luciferase activity
O=C(CC1SC(=O)NC1=O)Nc1ccc(Cl)cc1 (stereo not drawn)	2.93 ± 5.1
O=C1C(O)CC2c3ccccc3CC3(CCCC3)N12 (stereo not drawn)	2.45 ± 2.2
CCc1cc2c(=O)c(-c3ccc(F)cc3)c(C)oc2cc1OCC(=O)O	1.94 ± 0.96
O=C(c1cccc2ccccc12)C1CCCN(C(=O)CCN2CCCO2)C1 (stereo not drawn)	2.54 ± 2
COc1ccc(CN(CCC(c2ccc(F)cc2)C2CCOC(C)(C)C2)C(=O)c2ccco2)cc1 (stereo not drawn)	-4.2 ± 3.9
CCC(C)NCCOCCOc1ccc(Cl)c2ccccc12 (stereo not drawn)	-3.83 ± 0.8
COC(=O)CCC(=O)CN	-0.0616 ± 1.1
O=C(NC1CCCCC1)c1cc2nc(-c3ccco3)cc(C(F)(F)F)n2n1	1.55 ± 1.8
CC(C(=O)O)c1ccc(N2Cc3ccccc3C2=O)cc1 (stereo not drawn)	-43.6 ± 2.8
CC(/C=C1\SC(=O)N(CCCC(=O)O)C1=O)=C\c1ccccc1	-84.08 ± 0.44
O=C(c1ccc([N+](=O)[O-])cc1)N1CCSC1c1ccccc1Cl (stereo not drawn)	4.04 ± 5
COc1ccc(C(=O)Nc2cccc3cccnc23)cc1OC	19.3 ± 10
CC(=O)OCC(=O)[C@@]1(O)[C@H](C)C[C@H]2[C@@H]3CCC4=CC(=O)C=C[C@]4(C)[C@@]3(F)[C@@H](O)C[C@@]21C	-27.6 ± 1
c1ccc(Cn2nnc3cnccc32)cc1	3.11 ± 1.1
COc1cc2c(cc1OC)C(c1cc3ccccc3oc1=O)=NC(C)(C)C2	-0.782 ± 0.12
CC(=O)C1=C(O)C(=O)N(CC(=O)O)C1c1ccccc1Cl (stereo not drawn)	3.2 ± 3.2
COc1cc(C=NCC2OCCc3ccccc32)cc(OC)c1 (stereo not drawn)	-1.7 ± 1.9
O=C(/C=C/c1ccc(F)cc1)N1CC[C@@]2(O)CCCC[C@H]2C1	-1.13 ± 0.88
O=C(O)c1cc(-c2ccc3c(c2)OCO3)nc2ccc(Br)cc12	9.08 ± 4
O=C(Nc1c(C(=O)O)[nH]c2ccccc12)NC1CCCCC1	-0.728 ± 0.3
O=C(CCCN1C(=O)/C(=C\c2cccc(Br)c2)SC1=S)Nc1cccnc1	-2.47 ± 4.1
CC(=O)OCC(=O)[C@@]12OC3(CCCC3)O[C@@H]1C[C@H]1[C@@H]3CCC4=CC(=O)C=C[C@]4(C)[C@@]3(F)[C@@H](O)C[C@@]12C	-20.2 ± 1.1
